Test results from PubChem BioAssay AID651597 (National Center for Advancing Translational Sciences (NCATS), 2012).
Screen size: about 1,100 compounds; about 390 (35%) were called active. Another 30% or so got no clear call; they are omitted. Some of the results follow. A number with no mark means an inactive call. The call rests on the fitted dose curve; in most records, active means well fitted inhibition curve with a large enough effect; inconclusive means small, poorly fitted or top-dose-only effect; inactive means flat fitted curve, though single readings scatter.

biological target: Luciferin 4-monooxygenase (Photinus pyralis) (UniProt P08659); experiment: qHTS of Nrf2 Activators: Hit Validation in Secondary FLuc Assay; conditions: firefly luciferase inhibition counter-screen, luminescence; series mostly up to 57.5 µM; activity, negative = inhibition: at the top concentration; further: nearly all actives have a fitted effect of over 65% in size
Text: Many diseases have some form of oxidative stress injury and ties to inflammation, causing a host of problems for the patient. The antioxidant response element (ARE) plays an important role in alleviating the harmful effects of oxidative stress. The antioxidant response element (ARE) is a transcriptional regulatory element involved in the activation of genes coding for a number of antioxidant proteins and detoxifying enzymes. These enzymes work in concert to protect tissues from oxidative insults and chemical toxicities in human hepatocytes and immune cells. The protective effects of ARE activation are primarily triggered through Nrf2 (NF-E2-related factor) binding to and activating AREs. It is known that Nrf2 controls the production of over 250 antioxidant and detoxification proteins (Hu et al., 2006), thereby protecting tissues by increasing cellular antioxidant content and suppressing inflammatory signaling pathways. The transcription factor Nrf2 is a central link between oxidative chemicals, such as phenolic antioxidants and electrophilic compounds, and the activation of ARE. Nrf2 levels are constitutively low as a consequence of its interaction with Keap1, which targets its degradation (Zipper and Mulcahy, 2002). Electrophiles react with key cysteine residues in Keap1, releasing Nrf2 and allowing its translocation to the nucleus. Once within the nucleus, Nrf2 complexes with coactivators such as p300, and binds to the AREs to induce gene transcription of cytoprotective enzymes, resulting in the prevention of toxicity. Activation of Nrf2 protects tissues by increasing cellular antioxidant content and suppressing inflammatory signaling pathways. Identifying novel and potent Nrf2 activators by using the AREc32 cell line to detect ARE activation by small molecules will lead to the identification and development of probes to study protective pathways in multiple tissues. These specific probes are essential to study the ARE pathway, and eventually to determine whether this pathway does activate genes that could protect against a host of diseases, including cardiovascular diseases, obesity, diabetes, Alzheimer's, and Parkinson's disease.
This project's aim is to identify novel and potent Nrf2 activators by using the AREc32 cell line to detect ARE activation by small molecules, which will lead to the identification and development of probes to study the ARE pathway. In this counter assay, we aim to identify false positive as identified from this primary assay using an FLuc assay with an inhibiting read-out.
NIH Chemical Genomics Center [NCGC]
NIH Molecular Libraries Probe Centers Network [MLPCN]
Assay Submitter (PI): Curtis Klaassen, University of Kansas Medical Center
Assess whether an activator in the primary assay potentially causes such activation by inhibitor-induced stabilization of the firefly luciferase reporter enzyme by determining whether it inhibits firefly luciferase in the presence of Km concentrations of its substrates (ATP and D-luciferin).
On the % scale 0 is the no-effect control and ±100 the full control effect; potency means the concentration at half of the fitted maximal effect.

**Q.** Which “activity, negative = inhibition” value does the source give for `O=C(NNC(=O)c1sccc1-n1cccc1)c1cccc(Cl)c1` here?
**A.** The value was -17.1%.

**Q.** For `COc1ccc(Cl)cc1NC(=O)CCS(=O)(=O)c1cccc2nonc12`, which “activity, negative = inhibition” value is on record?
**A.** Its value is -0.0594%.

**Q.** Which “activity, negative = inhibition” value does the source give for `CS(=O)(=O)c1nc(S(=O)(=O)c2ccc(Cl)cc2)c(N2CCN(CCO)CC2)s1` here?
**A.** Its value is -0.882%.

**Q.** Which “activity, negative = inhibition” value does the source give for `COc1cc2c(cc1Cl)/C(=C\CCN(C)C)c1ccccc1S2` here?
**A.** Its value is -23.3%.

**Q.** With `COc1cccc(C(=O)Nc2cc(Cl)c(O)c(Cl)c2)c1` as the compound, how does the Potency read?
**A.** Its Potency is 12 µM (active).

**Q.** How did the “activity, negative = inhibition” value turn out when `N/C(=N\OC(=O)c1cccc2ccccc12)c1cccnc1` was run?
**A.** The value was 4.57%.

**Q.** For `COc1c(Cl)cc(C(=O)NCc2ccco2)cc1Cl`, which “activity, negative = inhibition” value is on record?
**A.** Its value is 1.36%.

**Q.** For `COc1ccc(OC)c(/C=C2\SC(=S)N(Cc3cccnc3)C2=O)c1`, which “activity, negative = inhibition” value is on record?
**A.** Its value is -23.6%.

**Q.** How did the Potency turn out when `O=C(Nc1ccc(Br)c(Cl)c1)c1ccco1` was run?
**A.** The Potency was 5.36 µM (active).

**Q.** Which “activity, negative = inhibition” value does the source give for `NC(=O)c1ccsc1NC(=O)COC(=O)[C@@H]1CCCN1C(=O)c1cccs1` here?
**A.** Its value is -14.2%.

**Q.** With `O=C(Nc1nc2c(ccc3ccccc32)s1)c1ccco1` as the compound, how does the Potency read?
**A.** Its Potency is 4.78 µM (active).

**Q.** Which Potency does the source give for `N/C(=N\OC(=O)c1cc(Cl)ccc1Cl)c1cccnc1` here?
**A.** Its Potency is 4.78 µM (active).

**Q.** How did the “activity, negative = inhibition” value turn out when `COC(=O)c1cc2c(s1)-c1cc(F)ccc1OC2` was run?
**A.** The value was -13.2%.

**Q.** For `COc1ccc(OC)c(C(=O)Nc2c(O)ccc3ccccc23)c1`, which Potency is on record?
**A.** The Potency was 15.1 µM (active).

**Q.** `Cn1c(=O)n(C)c2cc(NC(=O)c3cccc([N+](=O)[O-])c3)c(Br)cc21` was tested. Which “activity, negative = inhibition” value did it give?
**A.** Its value is 3.58%.

**Q.** Which Potency does the source give for `Cc1nn(-c2ccc3ccccc3c2)c(=O)c2ccccc12` here?
**A.** The Potency was 3.38 µM (active).

**Q.** Which Potency does the source give for `C(=Cc1cnnc2ccccc12)c1ccccc1` here?
**A.** The Potency was 3.38 µM (active).

**Q.** How did the Potency turn out when `N/C(=N\OC(=O)/C=C/c1ccccc1)c1cccnc1` was run?
**A.** Its Potency is 5.36 µM (active).

**Q.** Which Potency does the source give for `O=C(Nc1ccc2ccccc2c1)c1ccc(Br)o1` here?
**A.** The Potency was 1.2 µM (active).

**Q.** `Cc1ccc(S(=O)(=O)c2nc(S(C)(=O)=O)sc2N2CCN(C)CC2)cc1` was tested. Which “activity, negative = inhibition” value did it give?
**A.** The value was -2.83%.

**Q.** `Cc1ncc(N=Nc2ccccc2)c(-c2ccccc2)n1` was tested. Which “activity, negative = inhibition” value did it give?
**A.** The value was -19.4%.

**Q.** `COC(=O)c1ccc2nc(-c3ccco3)c(Cc3cccc(Cl)c3)n2c1` was tested. Which Potency did it give?
**A.** Its Potency is 12 µM (active).

**Q.** Which “activity, negative = inhibition” value does the source give for `Cc1ccc2nsnc2c1NC(=S)NC(=O)c1ccco1` here?
**A.** Its value is -3.95%.

**Q.** How did the “activity, negative = inhibition” value turn out when `O=C(Nc1cc(Br)ccc1O)c1cnn2c(C(F)F)cc(C3CC3)nc12` was run?
**A.** The value was -21.9%.

**Q.** With `O=C(CCS(=O)(=O)c1ccccc1)Nc1nc(-c2ccccn2)cs1` as the compound, how does the “activity, negative = inhibition” value read?
**A.** The value was -28.2%.

**Q.** How did the Potency turn out when `O=C1C(=Cc2ccco2)CCCC1=Cc1ccco1` was run?
**A.** Its Potency is 2.69 µM (active).

**Q.** For `Cc1cc(C)c(C#N)c(SCC(=O)c2ccccc2)n1`, which “activity, negative = inhibition” value is on record?
**A.** The value was -6.37%.

**Q.** With `Brc1ccc2nc(-c3ccco3)c(Cc3ccsc3)n2c1` as the compound, how does the Potency read?
**A.** The Potency was 5.36 µM (active).

**Q.** How did the “activity, negative = inhibition” value turn out when `CC(C)N1C/C(=C/c2cccnc2)C(=O)/C(=C/c2cccnc2)C1` was run?
**A.** The value was -1.87%.

**Q.** Which Potency does the source give for `O=[N+]([O-])c1cc(-c2nc(-c3ccccc3)no2)ccc1NCc1cccnc1` here?
**A.** The Potency was 4.78 µM (active).

**Q.** For `CN1c2ccsc2/C(=N/Nc2ccccc2)CS1(=O)=O`, which Potency is on record?
**A.** Its Potency is 7.57 µM (active).

**Q.** For `O=C(/C(C=Nc1cccc(C(F)(F)F)c1)=C(/O)c1ccco1)C(F)(F)F`, which Potency is on record?
**A.** The Potency was 13.5 µM (active).

**Q.** Which “activity, negative = inhibition” value does the source give for `CN(C)CCNC(=O)c1cccc2ccc(-c3ccc(-c4ccccc4)cc3)nc12` here?
**A.** Its value is -22.3%.

**Q.** Which Potency does the source give for `Cc1ccc(-c2nc3cccnc3s2)cc1NC(=O)c1ccco1` here?
**A.** Its Potency is 8.49 µM (active).

**Q.** `c1ccc(-c2cc3c(ccc4nonc43)nn2)cc1` was tested. Which “activity, negative = inhibition” value did it give?
**A.** Its value is -18.2%.

**Q.** Which Potency does the source give for `O=C(Oc1cccc(-c2cnc3ccccc3n2)c1)c1ccco1` here?
**A.** Its Potency is 10.7 µM (active).

**Q.** With `CC(=O)c1cc2c(cc1NC(=O)CSc1nc3ccccc3o1)OCO2` as the compound, how does the “activity, negative = inhibition” value read?
**A.** The value was -5.24%.

**Q.** How did the “activity, negative = inhibition” value turn out when `N#C/C(=C\C=C\c1ccccc1)C(=O)NCc1cccnc1` was run?
**A.** The value was -7.08%.

**Q.** For `Cc1cccc(N=C/C(C(=O)C(F)(F)F)=C(\O)c2ccco2)c1`, which Potency is on record?
**A.** The Potency was 10.7 µM (active).

**Q.** Which “activity, negative = inhibition” value does the source give for `O=C(Nc1ncnc2sc3c(c12)CCC3)c1ccco1` here?
**A.** The value was 0.673%.

**Q.** Which “activity, negative = inhibition” value does the source give for `O=[N+]([O-])c1cccc(-c2cnc3ccccc3n2)c1` here?
**A.** The value was -28.7%.

**Q.** For `O=C1/C(=C\c2ccc(Cl)cc2)CCC1CNc1ccc(Cl)cc1` (stereo not given), which Potency is on record?
**A.** The Potency was 19 µM (active).

**Q.** Which “activity, negative = inhibition” value does the source give for `O=C(NCc1ccccc1)c1c(Cl)nc(Cl)c(Cl)c1Cl` here?
**A.** The value was 2.71%.

**Q.** With `N=c1oc2ccccc2cc1-c1nc(-c2ccccc2)cs1` as the compound, how does the Potency read?
**A.** Its Potency is 2.69 µM (active).

**Q.** With `O=C(Nc1ccc(Br)c(C(F)(F)F)c1)c1ccccc1` as the compound, how does the Potency read?
**A.** Its Potency is 9.53 µM (active).

**Q.** How did the “activity, negative = inhibition” value turn out when `COc1ccc(Cl)cc1C(=O)NC(=S)Nc1nc(C)cc(C)n1` was run?
**A.** The value was -3.81%.

**Q.** Which “activity, negative = inhibition” value does the source give for `Cc1cc(=O)oc2c(C(=O)/C=C/c3ccccc3)c(O)ccc12` here?
**A.** The value was 2.7%.

**Q.** With `Cc1sc(NC(=O)c2ccco2)c(CN2CCCCC2)c1C` as the compound, how does the “activity, negative = inhibition” value read?
**A.** Its value is -22.7%.

**Q.** How did the Potency turn out when `c1ccc(N2CC3COc4ccccc4C3=N2)cc1` (stereo not given) was run?
**A.** Its Potency is 4.26 µM (active).

**Q.** With `CC(=O)Oc1ccc(-c2nc3c(C)cccc3c(=O)o2)cc1` as the compound, how does the “activity, negative = inhibition” value read?
**A.** The value was -26.3%.

**Q.** How did the Potency turn out when `c1coc(-c2ccnc(-n3cccc3)n2)c1` was run?
**A.** The Potency was 15.1 µM (active).

**Q.** With `Cc1cc(N2CCOCC2)n2nc(-c3cccc(F)c3)cc2n1` as the compound, how does the “activity, negative = inhibition” value read?
**A.** Its value is -21.8%.

**Q.** Which Potency does the source give for `CC1CCCCC1NC(=O)COC(=O)c1c2c(nc3ccccc13)/C(=C/c1ccco1)CC2` (stereo not given) here?
**A.** Its Potency is 4.78 µM (active).

**Q.** How did the Potency turn out when `Cc1cc(N/N=C/c2c(O)ccc3ccccc23)nc(-c2ccccc2O)n1` was run?
**A.** The Potency was 7.57 µM (active).

**Q.** For `Cc1ccc(S(=O)(=O)/N=C(/NNC(=O)c2cccc(Cl)c2)c2ccccc2)cc1`, which Potency is on record?
**A.** The Potency was 5.36 µM (active).
